An excerpt weighted towards active compounds, which were near 12% of everything screened.
JMJD2A Tudor inh = blocks the human JMJD2A Tudor domain; Potency, µM (highest dose often 114 µM), inactives show top-dose activity change, negative = inhibition, hits mostly inhibitors; O75164; AlphaScreen JMJD2A-Tudor / H3K4me3 peptide binding; 4.4% of 390,000 active; further: on the % scale 0 is the no-effect control and ±100 the full control effect; nearly all actives have a fitted effect of over 50% in size
BAZ2B inh = blocks human BAZ2B; AlphaScreen BAZ2B-H3K14Ac peptide displacement; 4.4% of 360,000 active; Potency, µM (highest dose often 114 µM), without a hit: at the top dose activity change, negative = inhibition, usual class: inhibitors; further: on the % scale 0 is the no-effect control and ±100 the full control effect; nearly all actives have a fitted effect of over 60% in size
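Protein-peptide AlphaScreen: BAZ2B 50 nM, b-H3K14Ac 50 nM, 1x PBS pH 7.4 + 0.01% Tween-20. Preincubation 30 min RT; cpd 30 min RT (top 110 uM); beads 20 min RT, light-protected.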
G9a inh = blocks human histone lysine methyltransferase G9a; G9a H3K9 monomethylation, AlphaScreen, 2 h; 8.8% of 350,000 active; Potency, µM (titrated, usually from 102 µM), without a hit: top-dose activity, negative = inhibition, usual class: inhibitors; further: on the % scale 0 is the no-effect control and ±100 the full control effect; nearly all actives have a fitted effect of over 75% in size
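AlphaScreen detection with an anti-monomethyl H3K9 antibody quantified product after a 2 h room-temperature reaction containing 500 nM biotinylated H3K9 peptide, 20 µM SAM and 20 nM enzyme, which had been preincubated 15 min with compound.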
L3MBTL1 block = L3MBTL1 (human) inhibition | Q9Y468 | AlphaScreen L3MBTL1–H3K9me1 peptide binding | Potency, µM (highest dose often 57.1 µM), without a hit: top-dose activity, negative = inhibition, most hits filed as inhibitors | 0.66% of 230,000 active; further: on the % scale 0 is the no-effect control and ±100 the full control effect; nearly all actives have a fitted effect of over 60% in size
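Read-out is AlphaScreen signal from streptavidin donor and nickel chelate acceptor beads (10 ug/mL final each) bridging L3MBTL1 (50 nM) and biotinylated K9-monomethylated H3(1-15) peptide (75 nM), after 30 min compound exposure at room temperature.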
HP1b binding inh = HP1-beta chromodomain-methylated histone interaction inhibition | 0.56% of 390,000 active | AID 540317 | AlphaScreen HP1-beta / biotin-H3K9me3 peptide binding | Potency, µM (highest dose often 114 µM), without a hit: at the top dose activity change, negative = inhibition, most hits filed as inhibitors | P83916; further: nearly all actives have a fitted effect of over 70% in size
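Compound inhibition of the preformed complex between 50 nM HP1-beta and 50 nM biotinylated H3K9me3 peptide was read by AlphaScreen. Buffer was PBS pH 7.4 with 0.01% Tween-20. Incubations ran 30 min at room temperature, with 10 ug/mL donor/acceptor beads.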
Sfp PPTase inh = Sfp phosphopantetheinyl transferase inhibition; Q9F4F7; Biochemical Sfp PPTase activity, qHTS; Potency, µM, for inactives: largest response in the series, negative = inhibition, hits mostly inhibitors; 3.5% of 310,000 active; AID 1490;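 further: the enzyme is Sfp with the accession as filed and its product quenches rhodamine fluorescence; 0% = enzyme reaction without inhibitor and -100% = no enzyme wells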
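After 15 min at room temperature with compound, 15 nM Sfp received 5 uM rhodamine-CoA plus 12.5 uM BHQ-2-ybbR (50 mM Hepes pH 7.6, 10 mM MgCl2). Rate came from the fluorescence difference over 30 min, ex 525/em 598 nm.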
* = called active by the depositor; ? = inconclusive; . = no result given; [ ] = remark or other dose. The call rests on the fitted dose curve; in most records, active means well fitted curve in the direction sought with a large enough effect; inconclusive means small, poorly fitted or top-dose-only effect, or another doubt; inactive means no such curve, though single readings can be large; an effect the other way counts as inactive or inconclusive. Potency means the concentration at half of the fitted maximal effect.

SMILES	JMJD2A Tudor inh	BAZ2B inh	G9a inh	L3MBTL1 block	HP1b binding inh	Sfp PPTase inh
COc1ccccc1CNCC(=O)Nc1ccc(N(C)C)cc1	3.98µM*	50.1µM*	-10.0%[2.33 µM]	.	-17.2%	-19.0%
CC(C)CN(CCCNC(=O)Cn1ncc2c3ccccc3n(C)c2c1=O)CC(C)C	-13.4%	2.3%	-3.5%[59 µM]	.	17.2%	.
CCOC(=O)C1CCN(CC(=O)Nc2cc(S(=O)(=O)N3CCOCC3)ccc2C)CC1	3.98µM*	79.4µM*	22.4µM*	8.4%	70.8µM*	-21.6%
Cc1ccc(NC(=O)CCC(=O)N2Cc3ccccc3Oc3ncccc32)c(C)c1	-14.2%	-3.4%[57.1 µM]	-13.2%[59 µM]	.	14.3%	.
Cn1cccc1/C=C1\Cc2ccccc2C1=O	-9.8%	-25.6%	-8.2%[59 µM]	.	20.7%	11.1%
O=C1CC(SCCc2nc3ccccc3[nH]2)C(=O)N1c1ccc(F)cc1 (stereo unspecified)	-15.6%	-30.6%	44.7µM*	0.1%	17.8%	-6.3%
OC(CN1CCOCC1)Cn1c2c(c3ccccc31)CCCC2 (stereo unspecified)	?	?	?	-2.6%	5.9%	5.5%
[O-][N+]1=c2ccc(Nc3ccccc3)cc2=NC12CCCCC2	39.8µM*	20µM*	.	?	?	-20.6%
CCOc1ccccc1N(C)C(=O)Cn1nc(Cc2ccncc2)c2ccccc2c1=O	-10.6%	-12.5%	2.1%[59 µM]	.	30.6%	.
COCCN(C(=O)C1CCC1)c1nnc(-c2cccnc2)s1	-5.8%	-19.7%	1.0%[59 µM]	.	55.4%	4.9%
Cc1ccc(NC(=O)c2cnc(SCC(=O)N3CCOCC3)n(C)c2=O)cc1	-14.9%	-3.2%	9.5%[59 µM]	.	19.9%	.
COc1ccc(CNC(=O)Cc2coc3ccc(C)cc23)cc1	?	2.0%	-10.3%[59 µM]	.	5.7%	.
O=C(CSc1nnc(CN2CCOCC2)n1-c1ccccc1)N1CCc2ccccc21	-2.2%	-4.7%	-38.8%[12.7 µM]	.	26.2%	10.6%
CCOC(=O)Cc1c[nH]c(=S)[nH]c1=O	?	-8.5%	-8.6%[2.33 µM]	14.3%	14.4%[57 µM]	79.4µM*
Cc1nc(SCC(=O)Nc2ccc(N3CCOCC3)cc2)nc(C)c1C	-12.8%	-33.1%	39.8µM*	-5.5%	26.5%	?
O=C(NC(=S)Nc1ccccc1O)c1ccc(-c2ccc(Cl)cc2)o1	21.2%[11.4 µM]	-5.3%	3.3%[2.33 µM]	3.3%	85.5%	16.3%
Nc1ccc(C(=O)O)c(O)c1	0.0%	-32.7%	7.5%[59 µM]	5.1%	23.7%	10.8%
CC1CCCCN1C(=O)COC(=O)c1cc([N+](=O)[O-])ccc1N (stereo unspecified)	-7.9%	-26.3%	39.8µM*	4.9%	3.5%	.
CCn1c(SCC(=O)Nc2cc(Cl)ccc2OC)nc2c([nH]c3ccccc32)c1=O	-7.4%	2.5%	3.6%[59 µM]	.	26.3%[57 µM]	.
COc1ccc(S(=O)(=O)Nc2c3ccccc3nc(=O)n2-c2ccccc2)cc1	-5.7%	10.7%	0.8%[59 µM]	.	44.6%	-2.1%
CCc1nc2ccccc2n1CC(=O)OCC(=O)N(CC(C)C)c1c(N)n(Cc2ccccc2)c(=O)[nH]c1=O	-4.8%	5.9%	56.2µM*	1.0%	29.2%	.
O=C(O)c1ccc2c(c1)C(=O)N([C@H](Cc1ccc(O)c(O)c1)C(=O)O)C2=O	89.1µM*	?	2µM*	-10.3%	.	79.4µM*
O=C(NCc1ccco1)/C(=C\c1ccco1)NC(=O)c1ccccc1Cl	-21.4%	-1.4%	?	.	-24.0%	7.3%
COc1ccc(-c2ccc(SCC(=O)Nc3nnc(C)s3)nn2)cc1	1.4%	-16.2%	8.6%	-55.3%	38.5%	0.1%
O=C(Cn1nc(C(F)F)cc1C(F)F)NNC(=S)Nc1ccc([N+](=O)[O-])cc1	?	-29.8%	20µM*	-10.3%	-14.5%	7.5%
SMILES	JMJD2A Tudor inh	BAZ2B inh	G9a inh	L3MBTL1 block	HP1b binding inh	Sfp PPTase inh
COc1ccc(CCNC(=O)CNCCc2ccc(F)cc2)cc1	22.4µM*	79.4µM*	-17.7%	.	-18.9%	-19.3%
CCOc1ccc(NC(=O)C2CCCN(c3nn4cc(-c5ccc(OC)cc5)nc4s3)C2)cc1 (stereo unspecified)	-9.2%	-2.6%	-0.3%[59 µM]	.	12.8%	.
C(/Oc1ccccc1)=C1\Nn2c(nnc2-c2cc(-c3ccccc3)n[nH]2)S1	-10.8%[57.1 µM]	.	.	.	23.7%[57 µM]	.
CCc1ccc(CNC(=O)c2cnc3sc(N4CCOCC4)nn3c2=O)cc1	-1.7%	0.2%	4.5%[59 µM]	.	31.4%	.
CCc1nnc(SCC(=O)N(C)c2ccccc2)c2cc3sccc3n12	-16.5%	-14.1%	-7.4%[59 µM]	.	43.6%	.
O=C(CSc1ccc(-c2ccccn2)nn1)N1CCCc2ccccc21	7.94µM*	8.91µM*	?	?	13.9%	9.1%
Cc1ccc(NC(=O)c2cc(-c3ccco3)nc3ccccc23)cc1S(=O)(=O)N1CCOCC1	-33.1%	?	?	-8.0%	-18.6%	-9.8%
Cc1ccc(N2C(=O)C3C4C=CC(C4)C3C2=O)cc1C (stereo unspecified)	-0.7%	1.8%	2.5%	1.5%	13.4%	18.1%
CCN(CCCNC(=O)c1ccc(N2CCCC2=O)cc1)c1cccc(C)c1	-22.7%	-37.2%	28.2µM*	-4.9%	-11.7%	8.5%
CNC(=S)N(CCc1c(C)[nH]c2ccc(Cl)cc12)Cc1cccnc1	?	70.8µM*	5.8%[2.33 µM]	.	-12.5%	-12.0%
Cc1cc(C)c2c(=O)[nH]c(SCC(=O)c3ccc(C)c(C)c3)nc2n1	2.0%	-12.9%	50.1µM*	31.2%	24.2%	56.2µM*
COc1ccc(/C=C/C(=O)OCC(=O)NCc2ccco2)cc1OC	-26.2%	?	22.7%[59 µM]	?	-5.4%	19.3%
Cc1ccc(NC(=O)CSc2nc3ccc(NC(=O)COc4ccc(C)cc4)cc3s2)cc1	-1.3%	-1.0%	4.3%[59 µM]	.	50.4%	.
Cc1nnc(NC(=O)CSc2nc3ccccc3[nH]2)s1	-6.2%	.	-18.9%	-4.6%	30.8%	2.6%
CC(C)Oc1ccc(CNC(=O)c2ccc3c(c2)N(C)CCS3)cc1	?	?	56.2µM*	-27.7%	-10.7%	5.2%
Cc1cc(C(=O)CSc2nnc(N)s2)c(C)n1Cc1ccco1	-5.5%	-38.3%	39.8µM*	.	9.4%	9.6%
C=CCNCCOCCOc1ccc(C)cc1[N+](=O)[O-]	3.16µM*	?	22.4µM*	1.8%	-20.3%	-7.9%
COc1ccccc1NC(=O)CN1CCSc2ccccc21	-27.4%	-1.4%	?	.	5.4%	-13.2%
Cc1cccc(CNc2cc(-c3ccc(C(=O)N(C)C)cc3)ncn2)c1	.	.	.	.	.	-16.6%
COC(=O)CN1C(=O)C(C)(C)c2cc(S(=O)(=O)Nc3ccc(C(C)C)cc3)ccc21	-12.6%	-5.8%	-3.3%[59 µM]	.	21.3%[57 µM]	.
O=c1[nH]c(=S)[nH]nc1Cc1ccc(Cl)c(Cl)c1	-9.1%	16.2%	50.1µM*	.	30.8%	25.1%
CCOC(=O)N1CCC(NC(=O)c2ccc3c(c2)N(C)CCS3)CC1	?	-4.9%	?	-9.2%	13.5%	25.1µM*
Cn1cc(-c2cc3n(n2)CCC(=O)N3CC(=O)NCc2ccc(Cl)cc2)c2ccccc21	-19.8%	-5.3%	8.0%[59 µM]	.	6.6%[57 µM]	.

Compound activity from PubChem.
